The values that follow come from PubChem BioAssay AID1531 (NMMLSC, 2009).

Hit rate of the full screen: of about 290,000 compounds, about 3,300 (1.1%) were called active. Rule as the data show it: active = binding response below about 67% or above about 130%; inconclusive = no clear call, values can overlap the other calls; inactive = in between. For the sample, actives were picked, then their nearest neighbours and some compounds at random.

The target of the assay is Mitogen-activated protein kinase kinase kinase 2 (Homo sapiens) (UniProt Q9Y2U5). The experiment in a line: wildtype MEKK2 PB1-MEK5 interaction, increase or decrease – biochemical, multiplex bead flow cytometry, Alexa488-MEK5, primary screen (AID 1531). The settings on record: Alexa488-MEK5 binding to MEKK2 WT, at 10 µM, actives lie on both sides.
Take `COCCNC(=O)CSc1nc2sccc2c(=O)n1-c1ccccc1`: the binding response (% of control) is 101% (inactive).
Then `O=C(Nc1cccc(Br)c1)c1ccc2snnc2c1`, with 97% (inactive); and `NC(N)=N/N=C/c1ccc(OCc2ccc(Cl)cc2Cl)cc1`, with 213% (active).
`CCOc1ccc(C)cc1S(=O)(=O)NC1CCCCCC1`: the binding response (% of control) is 106% (inactive).
Then `Cc1ccccc1C1CC(c2cccs2)=NN1S(C)(=O)=O` (stereo unspecified), with 16% (active).
Take `CC(C(=O)c1ccc(-c2ccccc2)cc1)[n+]1cccc(Br)c1` (stereo unspecified): the binding response (% of control) was 123% (inactive).
With `Cc1ccc(CN(N=Nc2nonc2N)c2nonc2N)c(C)c1`, the binding response (% of control) is 92% (inactive).
Then `CCCN1CCN(C(=O)CCCNC(=O)c2ccc(Cl)cc2)CC1`, with 100% (inactive).
Then `Cc1ccc(C(=O)NCCN2CCOCC2)cc1C`, with 99% (inactive); and `OC(CNCC1CCCO1)Cn1c2ccc(Br)cc2c2cc(Br)ccc21` (stereo unspecified), with 141% (active).
Then `OC(CNCc1ccc2c(c1)OCO2)COc1ccccc1` (stereo unspecified), with 93% (inactive); and `CC(=O)Nc1cccc(OCC(=O)/C=C2\N(C)c3ccccc3C2(C)C)c1`, with 63% [inhibitor] (active).
Take `O=C(COc1ccc([N+](=O)[O-])cc1)Nc1ccc(N2CCCC2)cc1`: the binding response (% of control) was 103% (inactive).
As for `O=[N+]([O-])c1ccc(N=Cc2c(O)ccc3ccccc23)cc1`, the binding response (% of control) is 95% (inactive).
Consider `Cc1ccc2c(c1)N(CC(=O)NCCCN1CCCCC1)C(=O)c1cccnc1O2`, for which the binding response (% of control) was 106% (inactive).
To `O=C(NC1CCCC1)C1CCN(C(=O)Nc2cccc(Cl)c2)CC1` belongs 110% (inactive).
`COc1ccc(N(C)S(=O)(=O)c2ccc3c(c2)CC(C)N3C(=O)C2CC2)c(OC)c1` (stereo unspecified): the binding response (% of control) was 101% (inactive).
As to `Cc1ccc2c(c1)N(CC(=O)NCCc1ccc(Cl)cc1)C(=O)c1cccnc1O2`, the binding response (% of control) was 98% (inactive).
To `CC1=C(N2CCN(c3ncccn3)CC2)CCC1=O` belongs 111% (inactive); to `COC(=O)CN1C(=O)[C@H]2[C@@H](/C=C/c3ccccc3)N3C(=O)CN(CC4CC4)C(=O)[C@@]3(Cc3ccccc3)[C@H]2C1=O`, 104% (inactive).
As for `Cc1c(CCOC(=O)CC23CC4CC(CC(C)(C4)C2)C3)sc[n+]1Cc1ccc([N+](=O)[O-])cc1`, the binding response (% of control) is 172% (active).
Consider `CCC(C)NC(=O)C1c2ccccc2Oc2ccccc21` (stereo unspecified), for which the binding response (% of control) was 72% (inactive).
Take `O=C(O)C1CCN(c2ccc([N+](=O)[O-])cc2[N+](=O)[O-])CC1`: the binding response (% of control) is 46% [inhibitor] (active).
Then `O=C(NC1CC1)C1=C[C@H](c2coc3ccccc3c2=O)C[C@H](OCCCCO)O1`, with 108% (inactive); and `CC(=O)N1c2ccc(S(=O)(=O)N3CCC(C(=O)N4CCN(c5ccccc5)CC4)CC3)cc2CC1C` (stereo unspecified), with 102% (inactive); and `Nc1cc(N)nc(SCc2cccc(F)c2)n1`, with 104% (inactive).
To `N#CCc1c(C#N)c(N)nc(N2CCCC2)c1C#N` belongs 107% (inactive); to `COC(=O)c1[nH]c2cccc(C)c2c1NC(=O)CN1CCCc2ccccc21`, 18% [inhibitor] (active).
Take `CCn1cc(CN2CCC(C(=O)Nc3cccc(-c4cccc(Cl)c4)c3)CC2)cn1`: the binding response (% of control) is 160% (active).
`COC(=O)c1c(NC(=O)COc2ccc(Cl)cc2Cl)sc2c1CC(C)(C)NC2(C)C`: the binding response (% of control) is 147% (active).
As to `CC(=O)Nc1ccc(C(=O)Nc2nc(-c3cc(C)n(Cc4ccccc4)c3C)cs2)cc1`, the binding response (% of control) was 107% (inactive).
To `CC(=O)N1CC(=O)N(CC(=O)Nc2ccc(Br)cc2)C1=S` belongs 97% (inactive).
Consider `O=C(N/N=C\c1cc2c(cc1Cl)OCO2)c1ccc(Br)s1`, for which the binding response (% of control) is 103% (inactive).
As for `CC(C)(c1ccccc1)c1ccc(OCCN)cc1`, the binding response (% of control) is 117% (inactive).
Then `COc1ccccc1NC(=O)CN(c1ccccc1OC)S(=O)(=O)c1ccccc1`, with 99% (inactive); and `COc1ccc(NC(=O)C/C(C)=N/NC(=O)c2cnccn2)cc1Cl`, with 96% (inactive); and `CCOC(=O)C1CCN(C(=O)Cn2nc(C)c3c(C)n(-c4ccccc4)nc3c2=O)CC1`, with 101% (inactive).
In the case of `Cc1c(NC(=O)CSc2cccc3cccnc23)c(=O)n(-c2ccccc2)n1C`, the binding response (% of control) was 99% (inactive).
To `CC1CN(C(=O)CCC(=O)NCCCN2CCC(Cc3ccccc3)CC2)c2cc(Cl)ccc2O1` (stereo unspecified) belongs 163% (active); to `N#CCSc1nc(-c2ccccc2)nc2ccc(F)cc12`, 100% (inactive).
Turning to `CCCCNC(=O)N(O)C1N(/N=C/c2ccccc2O)C(=S)SC1(C)C` (stereo unspecified), the binding response (% of control) is 101% (inactive).
To `Cc1cc2cc(CNC(=O)c3ccc(S(=O)(=O)N4CCOCC4)cc3)ccc2[nH]1` belongs 97% (inactive); to `CCc1nnc(SCc2cccc(F)c2)nc1CC`, 103% (inactive); to `COc1cc(C(=O)NCCOC(=O)c2cccc(N(C)C)c2)cc(OC)c1OC`, 96% (inactive).
Then `C=C(C)COc1ccc(-c2ncncc2-c2ccc(OC)cc2)c(O)c1`, with 100% (inactive); and `Cc1cc2cc(CNC(=O)c3cccs3)ccc2[nH]1`, with 55% [inhibitor] (active).
